Assay outcomes (PubChem BioAssay)
HPGD inh: HPGD (human) dehydrogenase inhibition. 4.3% of 150,000 active. P15428. AID 894. Potency, µM, for inactives: at the top dose activity change, negative = inhibition, actives largely listed as inhibitors. purified HPGD, NADH fluorescence kinetic, PGE2 substrate; further: potency means the concentration at half of the fitted maximal effect
Target sequence (P15428 whole entry, looked up): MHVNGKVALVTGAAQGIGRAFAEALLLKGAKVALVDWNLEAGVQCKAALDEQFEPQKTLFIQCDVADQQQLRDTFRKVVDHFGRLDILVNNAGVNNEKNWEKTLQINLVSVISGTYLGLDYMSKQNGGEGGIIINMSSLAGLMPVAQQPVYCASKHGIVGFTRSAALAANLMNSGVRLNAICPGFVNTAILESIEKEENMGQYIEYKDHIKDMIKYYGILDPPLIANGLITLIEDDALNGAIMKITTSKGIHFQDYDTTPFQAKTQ
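20 nM HPGD preincubated 15 min at room temperature with compound in 50 mM Tris-HCl pH 8, 0.01% Tween 20. Started with 1 mM NAD+ and 30 uM prostaglandin E2; NADH fluorescence (360/450 nm) read 5 times over 30-s intervals, last minus first.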
ALDH1A1 block: inhibitors of human aldehyde dehydrogenase 1A1; Purified ALDH1A1, NADH fluorescence, propionaldehyde substrate; 7.3% of 220,000 active; Potency, µM (highest dose often 75.3 µM), for the others: top-dose activity, negative = inhibition, actives largely listed as inhibitors; AID 1030;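 further: potency means the concentration at half of the fitted maximal effect; plate controls were no enzyme wells and a reference inhibitor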
IMPase cell inh: cell-permeable inhibitors of inositol monophosphatase (IMPase); P97697; CHO-M1 cells, IP1 accumulation, HTRF TR-FRET ratio; inhibition (IP1 accumulation), % at 46.1 µM; 120,000 tested, under 10 active; active means well fitted curve in the direction sought with a large enough effect in the signal ratio, not every such curve was filed as active; inconclusive means small, poorly fitted or top-dose-only effect, or a change in a side signal; inactive means no such curve, though single readings can be large or run the other way; the % refers to the signal ratio;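 further: cells stimulated with carbachol in lithium chloride buffer; plate controls were DMSO basal wells for no effect and reference inhibitor wells for full effect; higher means more IMPase inhibition seen as more IP1 and lower FRET ratio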
Target sequence (P97697 whole entry, looked up): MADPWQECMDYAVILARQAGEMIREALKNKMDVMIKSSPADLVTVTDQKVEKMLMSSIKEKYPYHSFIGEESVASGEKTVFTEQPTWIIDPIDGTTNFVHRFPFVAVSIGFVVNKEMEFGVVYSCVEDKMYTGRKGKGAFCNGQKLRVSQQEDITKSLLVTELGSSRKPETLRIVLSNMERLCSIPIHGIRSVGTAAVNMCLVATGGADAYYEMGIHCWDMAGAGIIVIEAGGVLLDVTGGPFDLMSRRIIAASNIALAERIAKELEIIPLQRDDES
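CHO-M1 cells (CHO stably expressing M1 receptor), compound up to 46 uM final, stimulated with carbachol (50 uM as added) in buffer with 50mM LiCl, pH 7.4, 30 min at 37C. Cytosolic IP1 read by TR-FRET; AC50 from Hill fits.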
Numbers without * were called inactive; [ ] = dose if it differs, or a comment. A selection: hits, their analogues and other compounds. The true share with any hit is near 9%. Unless noted, the call rests on the fitted dose curve; in most records, active means well fitted inhibition curve with a large enough effect (not every such curve was filed as active); inconclusive means small, poorly fitted or top-dose-only effect, or another doubt; inactive means no such curve, though single readings can be large or run the other way. Unless noted, on the % scale 0 is the no-effect control and ±100 the full control effect.

Screening Cn1c(=O)c(-c2ccc(Cl)cc2)nc2cnc(Oc3ccccc3)nc21 returned HPGD inh -8% and ALDH1A1 block inconclusive.
For CN(C)C(=O)c1ccc(-c2cncnc2Nc2ccc(F)cc2)cc1 the results were ALDH1A1 block 11µM*.
`O=C(c1ccncc1)N1CCC2(CCCN(c3ccccc3)C2)CC1` gave HPGD inh -9% and ALDH1A1 block -9%.
Screening CCC1=Nc2ccccc2NC2=C1C(=O)CCC2 returned HPGD inh -20%, ALDH1A1 block 11µM* and IMPase cell inh 0.
For COc1cc(NC(=O)c2cc(Cl)ccc2Cl)ccc1NC(=O)c1cc2ccccc2o1 the results were IMPase cell inh -15.
`COc1ccc(CN(C(=O)CO/N=C/c2ccccc2)c2ccccc2C(=O)O)cc1` gave HPGD inh -7% and ALDH1A1 block 3%.
For CC1=NN(c2ccccc2)C(=O)/C1=C\c1ccc(Oc2ccc([N+](=O)[O-])cc2[N+](=O)[O-])cc1 the results were HPGD inh 8.9µM*, ALDH1A1 block 8.9µM* and IMPase cell inh -8.
`CCOC(=O)N1CCC(NC(=O)c2cnn3c2NC(c2ccco2)CC3C(F)(F)F)CC1` (stereo not given) gave HPGD inh -9%, ALDH1A1 block inconclusive and IMPase cell inh 6.
`CC1CCC(NC(=O)CCNC(=O)c2ccccc2)CC1` (stereo not given) gave ALDH1A1 block 8%.
For COc1cc(Cl)c(C)cc1NC(=O)Cc1ccc(OC)c(OC)c1 the results were ALDH1A1 block -3%.
`O=C1C(NS(=O)(=O)c2cccs2)=C(N2CCN(c3ccccc3)CC2)C(=O)c2ccccc21` gave HPGD inh -25%, ALDH1A1 block 3.5µM* and IMPase cell inh 18.
Screening COc1ccc(/C=C/C(=O)NCCSCc2ccco2)cc1 returned HPGD inh 14µM* and ALDH1A1 block inconclusive.
CS(=O)(=O)c1cc([N+](=O)[O-])c(Sc2nc3ccccc3[nH]2)c([N+](=O)[O-])c1 was read as HPGD inh 3.5µM*, ALDH1A1 block 8.9µM* and IMPase cell inh 26.
Screening S=c1[nH]nc(-c2cccnc2)n1-c1ccccc1 returned HPGD inh -27%, ALDH1A1 block 7.9µM* and IMPase cell inh 6.
`CC(C)CC(NC(=O)OCC1c2ccccc2-c2ccccc21)C(=O)O` (stereo not given) gave HPGD inh -9% and ALDH1A1 block 8.9µM*.
Screening COC(=O)c1cccc(NC(=O)c2ccc3c(c2)C(=O)N(CC2CCCO2)C3=O)c1 (stereo not given) returned HPGD inh -8%, ALDH1A1 block 1.4µM* and IMPase cell inh -1.
`S=C(Nc1ccc(Cl)c(Cl)c1)NC1CCN(Cc2ccccc2)CC1` gave HPGD inh -17%, ALDH1A1 block -16% and IMPase cell inh -11.
For O=c1c2ccccc2c(C=NCCO)c(O)n1-c1ccccc1 the results were HPGD inh -12%, ALDH1A1 block -14% and IMPase cell inh -5[1.84 µM].
`O=[N+]([O-])/C(C(Cl)=C(Cl)Cl)=C(/Sc1ccccc1)N1CCCCC1` gave ALDH1A1 block 18µM*.
Cc1cc(C)n(C(=O)c2ccc(S(=O)(=O)NCC3CCCO3)cc2)n1 (stereo not given) was read as HPGD inh -17%, ALDH1A1 block inconclusive and IMPase cell inh 1.
For CSc1nnc(CCCCCCCCc2nnc(SC)o2)o1 the results were ALDH1A1 block -6%.
O=[N+]([O-])/C=C\c1cc2ccccc2[nH]1 was read as HPGD inh -5% and ALDH1A1 block -13%[13.5 µM].
`CCOc1ccc(N(CC(=O)Nc2ccccc2C(=O)NC(C)CC)S(C)(=O)=O)cc1` (stereo not given) gave HPGD inh -14% and ALDH1A1 block -10%.
Screening CCOc1ccc(NC2=NCC(=O)N2CCc2ccccc2)cc1 returned HPGD inh -12%, ALDH1A1 block 25µM* and IMPase cell inh -4.
`CC(=O)NCC(=O)OCN1C(=O)c2ccccc2C1=O` gave HPGD inh -2% and ALDH1A1 block 6%.
COc1ccc(-c2n[nH]c(=S)n2/N=C/C=C/c2ccccc2OC)cc1 was read as HPGD inh 1.3µM*, ALDH1A1 block 1% and IMPase cell inh 8.
O=C(NCc1ccccn1)c1ccc(NC(=O)c2ccco2)cc1 was read as HPGD inh 14µM*, ALDH1A1 block inconclusive and IMPase cell inh 6.
Clc1ccc(CNC23CN4CN(CN(C4)C2)C3)c(Cl)c1 was read as HPGD inh -10% and ALDH1A1 block 9%.
Screening CO[C@@H]1COC(=O)CC=C[C@@H](C)[C@@H]2C=C[C@H](O)[C@@H](COC(=O)C/C=C\[C@H]1C)O2 returned ALDH1A1 block -8%[13.5 µM].
For Cc1cc(C)n2nc(C(=O)Nc3ccc4c(c3)OCO4)nc2n1 the results were HPGD inh 20µM*, ALDH1A1 block inconclusive and IMPase cell inh 9.
O=C1CN(C(=O)/C=C/c2ccc(Cl)cc2)c2ccccc2N1 was read as ALDH1A1 block -12%.
`NCCSC1CC(=O)N(Cc2ccc(F)cc2)C1=O` (stereo not given) gave ALDH1A1 block 2.2µM*.
For Cc1ccc(OCC(=O)Nc2c(C(=O)c3ccc(Cl)cc3)oc3ccccc23)cc1C the results were IMPase cell inh 8.
Screening CCOC(=O)CC(NC(=O)c1cc2cccc(OC)c2oc1=O)c1cccc([N+](=O)[O-])c1 (stereo not given) returned HPGD inh inconclusive, ALDH1A1 block 22µM* and IMPase cell inh 5.
Cc1nn(-c2ccccc2)c(C)c1C(=O)NCc1cccs1 was read as HPGD inh inconclusive and ALDH1A1 block 4%.
CCOC(=O)C1=C(C)NC(=O)NC1c1cccs1 (stereo not given) was read as ALDH1A1 block 0%.
O=C(c1ccco1)N1CCC2(CC1)CCN(c1ccccc1)CC2 was read as HPGD inh -9% and ALDH1A1 block inconclusive.
`Cn1c(=O)cnc2cnc(Nc3ccccc3)nc21` gave HPGD inh -13% and ALDH1A1 block -17%.
Screening O=C(c1csnn1)N1CCC2(CCN(Cc3cc(C(F)(F)F)cc(C(F)(F)F)c3)CC2)CC1 returned HPGD inh -15% and ALDH1A1 block -2%.
CC(=O)N1c2c(cc(Br)cc2S(=O)(=O)N2CCN(C(=O)c3ccco3)CC2)CC1C (stereo not given) was read as HPGD inh 14µM*, ALDH1A1 block -8% and IMPase cell inh -11.
For O=C(NCCCN1CCc2ccccc2C1)C1CCN(S(=O)(=O)N2CCCC2)CC1 the results were HPGD inh -9%, ALDH1A1 block -8% and IMPase cell inh 6.
`COc1ccc(NC(=O)N2CC3(CCN(C(=O)c4csnn4)CC3)C2)cc1` gave HPGD inh -7% and ALDH1A1 block -6%.
For COc1cccc(/C=N/c2sc(Cc3ccccc3)c(C)c2C(N)=O)c1O the results were HPGD inh -21%, ALDH1A1 block inconclusive and IMPase cell inh -1.
For O=S(=O)(c1ccccc1)N1CCC2(CC1)CN(c1ccncc1)C2 the results were HPGD inh -27% and ALDH1A1 block -8%.
`CC[N+](CC)(CC)CC[C@](O)(c1ccccc1)C1CCCCC1` gave HPGD inh -6%, ALDH1A1 block -3%[20.9 µM] and IMPase cell inh 16[20.6 µM].
S=C(Nc1ccc2cn[nH]c2c1)Nc1ccc2cn[nH]c2c1 was read as HPGD inh -3% and ALDH1A1 block inconclusive.
C=CCN(c1ccccc1)S(=O)(=O)c1c(C)[nH]c(=O)[nH]c1=O was read as ALDH1A1 block 6%.
CN(C)S(=O)(=O)c1ccc(NS(=O)(=O)/C=C/c2ccccc2)cc1 was read as HPGD inh -12%, ALDH1A1 block inconclusive and IMPase cell inh -10.
